Drawing on PubChem BioAssay (EPA / NIEHS), this text covers outcome and AC50 for 40 compounds.

Active and inactive are the calls of the source. The calls were made as follows: active = hit-call score of the fitted dose curve at least 0.9, where 1 is the maximum; inactive = score below 0.9.

This experiment is described as follows: ATG_AP_1_CIS: Attagene CIS-FACTORIAL HepG2 Assay for human Activator Protein 1 (AP-1) (AID 2282931). The following applies: HepG2 Attagene cis-factorial AP-1 reporter mRNA; actives raise or lower the signal. On the procedure: ATG_CIS is a cell-based, multiplexed-readout assay that uses HepG2, a human liver cell line, with measurements taken at 24 hours after chemical dosing in a 24-well plate.ATG_AP_1_CIS is one of 52 assay component(s) measured or calculated from the ATG_CIS assay. It is designed to make measurements of mRNA induction, a form of inducible reporter, as detected with fluorescence intensity signals by Reverse transcription polymerase chain reaction (RT-PCR) and Capillary electrophoresis technology.Data from the assay component ATG_AP_1_CIS was analyzed into 1 assay endpoint. This assay endpoint, ATG_AP_1_CIS, was analyzed with bidirectional fitting relative to DMSO as the negative control and baseline of activity. Using a type of inducible reporter, measures of mRNA for gain or loss-of-signal activity can be used to understand the reporter gene at the transcription factor-level as they relate to the gene FOS and JUN. Furthermore, this assay endpoint can be referred to as a primary readout, because this assay has produced multiple assay endpoints where this one serves a reporter gene function. To generalize the intended target to other relatable targets, this assay endpoint is annotated to the dna binding intended target family, where the subfamily is basic leucine zipper.
Human liver HepG2 cells are transiently transfected with multiple reporter transcription units (MRTUs) in 6-well plates using FuGene 6 reagent (Roche; 3 ml FuGene/1 mg DNA). The MRTU constructs are regulated by a cis-regulating element (promoter). […] A major difference between the CIS and TRANS system is that in CIS activities of endogenous TFs are measured, whereas the TRANS assay evaluates changes in activities of exogenous, chimeric NR-Gal4 proteins. […] At the end of 24 hour incubation, total RNA was isolated using TriZol reagent (Invitrogen). The isolated RNA is then reverse-transcribed using oligo(dT) primer and Mo-MLV reverse transcriptase (Invitrogen) with DNAse I (Ambion) treatment for 30 min. The one-tenth of the produced cDNA was amplified by PCR using Taq DNA polymerase (Invitrogen) and two reporter sequence-specific primers. The PCR products were fluorescently labeled by primer extension with 6-arboxyfluorescein (6-FAM) 5'-labeled reporter sequence-specific primer (2 min at 95 C, 20 s at 68 C and 10 min at 72 C) and these products were digested with 5U of HpaI (New England Biolabs) for 2h at 37 C. The fragments were purified using Qiaquick PCR columns (Qiagen), analyzed on an ABI 3130xL genetic analyzer (Applied Biosystems) with peak positions identified by using a set of X-rhodamine (ROX)-labeled MapMarker1000 molecular weight standards (BioVentures). The raw capillary electrophoresis data was processed using Attagraph software (Attagene).
On to `CCC1COC(=O)O1` (stereo not given), for which the compound was classed as inactive. Still for that read-out and setting: under `CC(C)(c1ccccc1)c1ccc(Nc2ccc(C(C)(C)c3ccccc3)cc2)cc1` stands “inactive”; under `CCCCCCCCCCCC(=O)N(C)CC(=O)O`, “inactive”; under `N#Cc1ccc(C(c2ccc(C#N)cc2)n2cncn2)cc1`, “inactive”. Regarding `CC(=O)CCC=C(C)C`, the outcome was inactive. Still for that read-out and setting: under `CCCC1CCCC(=O)O1` (stereo not given) stands “inactive”; under `O=C(O)c1cc(O)c2ccccc2c1O`, “inactive”; under `CC(=O)OC1CCCCC1`, “inactive”. `CCCCCCCCCCCC(=O)OCC`: the result was inactive.

`[Cl][Sc]([Cl])[Cl]`: the compound was called inactive. In the case of `O=c1c(O)c(-c2ccc(O)cc2O)oc2cc(O)cc(O)c12`, the result was inactive.

Regarding `O=C(O)c1ccc2c(c1)C(=O)OC2=O`, the compound was called inactive.

Take `N#Cc1ccc(C2CCCc3cncn32)cc1` (stereo not given): the call was inactive.

For `OCCCc1ccccc1`, the outcome was inactive. Still for that read-out and setting: under `N=C1C=CC(=C(c2ccc(N)cc2)c2ccc(N)cc2)C=C1` stands “inactive”; under `CCCCC(CC)COC(=O)/C=C/c1ccc(OC)cc1` (stereo not given), “inactive”. On to `Cc1noc(NS(=O)(=O)c2ccc(N)cc2)c1C`, for which the result was inactive. `c1ccc(Nc2cccc3ccccc23)cc1`: the AC50 was 53.7 µM (active).

Take `O=C1CCCCC1C1CCCCC1` (stereo not given): the call was inactive.

For `CC(C)[N+](C)(CCOC(=O)C1c2ccccc2Oc2ccccc21)C(C)C`, the compound was called inactive. Still for that read-out and setting: under `Oc1ccccc1Cc1ccccc1O` stands “inactive”; under `CC(C)(C)NC(=O)[C@H]1CC[C@H]2[C@@H]3CC[C@H]4NC(=O)C=C[C@]4(C)[C@H]3CC[C@]12C`, “inactive”; under `CCCc1ccc(O)c(OC)c1`, “inactive”. Same read-out and setting: under `CC(C)COC(=O)CC(C(=O)OCC(C)C)S(=O)(=O)O` (stereo not given) stands “inactive”; under `CC(C)CCCCCOC(=O)CS`, “inactive”. Still for that read-out and setting: under `Cc1cc(C)n(CO)n1` stands “inactive”.

Take `CCCCC/C=C\C/C=C\CCCCCCCC(=O)O`: the AC50 is 153 µM (active). For the compound `O=C(O)C1CCC(C(=O)O)CC1` (stereo not given), the call was inactive.

Take `CCC(C)C(=O)OC` (stereo not given): the compound was classed as inactive.

Consider `Nc1ccnc(=O)[nH]1`, for which the compound was classed as inactive.

Consider `Clc1cc(Cl)c(Cl)c(Cl)c1Cl`, for which the result was inactive. For the compound `CCCC(C)C(=O)OCC` (stereo not given), the compound was classed as inactive.

Regarding `Fc1ccc(Br)cc1`, the compound was called inactive. Same read-out and setting: under `O=C1CCCCCCCCCCCN1` stands “inactive”. The same measure, in the same setting: under `CC1CC(=O)CC(C)(C)C1` (stereo not given) stands “inactive”; under `CC(C)(O)Cc1ccccc1`, “inactive”. Still for that read-out and setting: under `CCCCC1CCC(=O)O1` (stereo not given) stands “inactive”.

`COc1cc(O)c(C(=O)c2ccccc2)cc1S(=O)(=O)O`: the result was inactive. On the same count and under the same terms, under `Nc1ccc(Cl)c(N)c1` stands “inactive”. Same read-out and setting: under `C[Si]1(C)O[Si](C)(C)O[Si](C)(C)O[Si](C)(C)O[Si](C)(C)O1` stands “inactive”.

The AC50 is the concentration giving half of the maximal activity seen.
